Measurements as given in PubChem BioAssay (NCI).
This is part of a sample that, as a whole, favours compounds with a hit. Of some 83,000 tested, about 20% had one in any assay.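 Plates (96-well) were seeded with cells, treated with compound at one concentration, and incubated for 48 hours before percent growth was determined.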 Values without a mark were called inactive. Activity calls are given as the source filed them. How the source made its calls: active means growth percent below 10; inactive means the rest.

Each compound was assayed on MDA-MB-468 breast (assay: NCI-60 one-dose screen, 48 h (100 = growth as untreated, 0 = no growth, -100 = all killed)). Settings: 10 µM unless noted.

**Q.** How did the growth turn out when CC(=O)OCCC(C)CCC=C(C)C (centres undefined) was run?
**A.** Its growth is 122%.

**Q.** O=C(CCN1C(=O)/C(=C/c2ccccc2F)SC1=S)N1CCOCC1 was tested. Which growth did it give?
**A.** The growth was 24.7%.

**Q.** How did the growth turn out when O=S(=O)(NCCNc1cc(-c2cn(-c3ccccc3)nc2-c2cccc(O)c2)ccn1)c1cccc(F)c1 was run?
**A.** The growth was 15.2%.

**Q.** Which growth does the source give for C#CCOc1ccc(/C=N/Nc2nc(-c3cc(Cl)ccc3Cl)cs2)cc1 here?
**A.** Its growth is 25.9%.

**Q.** C=CN(C(=O)N1CCN(c2cc3c(cc2F)c(=O)c(C(=O)O)cn3C2CC2)CC1)c1nc(-c2ccc(C)cc2)cs1 was tested. Which growth did it give?
**A.** Its growth is 44.4%.

**Q.** How did the growth turn out when Cc1ccc(-c2csc3nc(C)c(CCCl)c(=O)n23)cc1 was run?
**A.** The growth was 83.6%.

**Q.** With C=CC(=O)Nc1cccc(-c2nc(SC)nc(NCCc3ccc(OC)c(OC)c3)c2C#N)c1 as the compound, how does the growth read?
**A.** The growth was 19.2%.

**Q.** O=C(Nc1ccc(S(=O)(=O)NC2CCCCCC2)cc1)C(c1ccccc1)S(=O)(=O)c1ccc(F)cc1 (centres undefined) was tested. Which growth did it give?
**A.** Its growth is -14.5% (active).

**Q.** Which growth does the source give for O=C1Nc2ccccc2/C1=N\c1nnc(-c2ccccc2)o1 here?
**A.** Its growth is 69.6%.

**Q.** With O=C1C(Cl)=C(N=Nc2c(Cl)c(O)c3ccccc3c2O)C(=O)c2ccccc21 as the compound, how does the growth read?
**A.** The growth was 66.3%.

**Q.** How did the growth turn out when C/C=C\COc1cc(C)c(Cl)cc1Cl was run?
**A.** The growth was 91.5%.

**Q.** Which growth does the source give for CC1=CC(C)=Nc2ccc(Cl)cc2N1 here?
**A.** Its growth is 109%.

**Q.** For CCOC(=O)c1c(C)nc2c(c1N)CC(=O)N2CCc1ccccc1, which growth is on record?
**A.** Its growth is 44%.

**Q.** For C[C@H]1[C@H]2C3=CC[C@@H]4[C@@]5(C)C/C(=C/c6ccco6)C(=O)C(C)(C)[C@@H]5CC[C@@]4(C)[C@]3(C)CC[C@@]2(C(=O)N2CCOCC2)CC[C@@H]1C, which growth is on record?
**A.** The growth was 59.5%.

**Q.** For C=C1C(=O)O[C@H]2[C@H]1CC/C(COC(=O)CCSSCCC(=O)OC/C1=C/CC[C@@]3(C)O[C@H]3[C@H]3OC(=O)C(=C)[C@@H]3CC1)=C\CC[C@@]1(C)O[C@@H]21, which growth is on record?
**A.** Its growth is -54% (active).

**Q.** C[C@H](c1nc2ccc(N)cc2[nH]1)[C@H]1CC[C@H]2[C@@H]3CCC4=CC(=O)CC[C@]4(C)[C@H]3CC[C@]12C was tested. Which growth did it give?
**A.** The growth was 68.1%.

**Q.** With COc1cc(CCN=Cc2ccccc2O)c([N+](=O)[O-])cc1OC as the compound, how does the growth read?
**A.** The growth was 113%.

**Q.** With C=CCn1c(SCC(=O)Nc2cccc(C(=O)/C=C/c3ccccc3)c2)nc2ccccc2c1=O as the compound, how does the growth read?
**A.** The growth was 78.9%.

**Q.** O=C1C(N2CCOCC2)=Cc2cccc3cccc1c23 was tested. Which growth did it give?
**A.** Its growth is 72%.

**Q.** With COc1cc(/C=C2\Oc3cc(OCCCN4CCCC4)ccc3C2=O)cc(OC)c1 as the compound, how does the growth read?
**A.** The growth was 42.3%.

**Q.** How did the growth turn out when NS(=O)(=O)c1ccc(-n2ncc(NC(=O)Nc3ccc(S(=O)(=O)Nc4nccs4)cc3)c2-c2ccccc2)cc1 was run?
**A.** The growth was 102%.

**Q.** Which growth does the source give for c1ccc(-c2n(Cc3ccc4ccccc4n3)cc[n+]2Cc2ccc3ccccc3n2)cc1 here?
**A.** The growth was -12.3% (active).

**Q.** Which growth does the source give for CC1(C=O)NC(=O)NC1=O (centres undefined) here?
**A.** The growth was 101%.

**Q.** COc1ccccc1N1C(=O)/C(=C/C2=Cc3ccccc3OC2)SC1=S was tested. Which growth did it give?
**A.** The growth was 95%.

**Q.** For O=c1oc2cc(OS(=O)(=O)c3ccccc3)c(Cl)cc2c2c1CCCCCC2, which growth is on record?
**A.** The growth was 62.2%.

**Q.** NCCOCCOc1ccccc1 was tested. Which growth did it give?
**A.** The growth was 118%.

**Q.** How did the growth turn out when O=C1/C(=C/c2ccc(-c3ccc(Br)cc3)o2)SC(=S)N1CCc1ccc(O)cc1 was run?
**A.** Its growth is 90.2%.

**Q.** With COc1ccccc1/C=C1\COc2ccc(-c3ccccc3)cc2C1=O as the compound, how does the growth read?
**A.** The growth was 3.14% (active).

**Q.** For COc1cc(Cn2c(SCC(=O)Nc3ccc(Cl)cc3)nc3ccccc3c2=O)cc(OC)c1OC, which growth is on record?
**A.** The growth was 47.1%.

**Q.** Which growth does the source give for Cn1c2c(c3ccc(Cl)cc31)-n1cccc1C2=O here?
**A.** The growth was 104%.

**Q.** Clc1ccc(/C=N\N=c2\scc(-c3ccc(Cl)cc3)n2/N=C/c2ccc(Cl)cc2)cc1 was tested. Which growth did it give?
**A.** The growth was 115%.

**Q.** How did the growth turn out when N#CC1=C(N)Oc2c(cnn2-c2ccc([N+](=O)[O-])cc2[N+](=O)[O-])C1c1ccccc1 (centres undefined) was run?
**A.** Its growth is 87.7%.

**Q.** With OCCNC(=S)Nc1ccc(-c2nc(N3C[C@H]4CC[C@@H](C3)O4)c3cccn3n2)cc1 as the compound, how does the growth read?
**A.** Its growth is -24.6% (active).

**Q.** With CCS(=O)(=O)Nc1cccc(Nc2c3cccc(C)c3nc3c(C)cccc23)c1OC as the compound, how does the growth read?
**A.** The growth was 37.7%.

**Q.** For CCCCCCCCCCCCOc1ccccc1C=O, which growth is on record?
**A.** Its growth is 91.3%.

**Q.** Which growth does the source give for Cc1ccc(C(F)(F)F)cc1N1CCN(C(=O)[C@H]2C[C@H]2c2ccc(C(F)(F)F)nc2)CC1 here?
**A.** Its growth is 65.6%.

**Q.** With COc1cccc(/C=C/C(=O)c2c(C)nc3ccccc3c2/C=C/c2ccc(C)cc2)c1OC as the compound, how does the growth read?
**A.** The growth was 58.3%.

**Q.** How did the growth turn out when C#CCn1cnc2c(Nc3cccc(NC(=O)C=C)c3)ncnc21 was run?
**A.** Its growth is 78%.

**Q.** Which growth does the source give for Cc1ccc2ccccc2c1C[n+]1ccccc1 here?
**A.** The growth was 50.5%.
